# Measured values as given in PubChem BioAssay (NCI).
# This is part of a sample that, as a whole, favours compounds with a hit. Of some 83,000 tested, about 20% had one in any assay.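 Compound tested at a single concentration for 48 hours in 96-well plates; a percent growth value below 10 was scored as active.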 Unmarked numbers belong to inactive results. Calls of active or inactive are those of the source.
# Legend:
# Assay in all cases: NCI-60 one-dose screen, 48 h (100 = growth as untreated, 0 = no growth, -100 = all killed)
# Conditions in all cases: 10 µM unless noted
# [1] = tested on: NCI-H23 lung
# [2] = tested on: NCI-H226 lung
# [3] = tested on: NCI-H322M lung
# [4] = tested on: HOP-62 NSCLC
# [5] = tested on: NCI-H460 lung
# [6] = tested on: HOP-92 NSCLC
# [7] = tested on: NCI-H522 lung
# [8] = tested on: A549/ATCC NSCLC
# [9] = tested on: 786-0 renal
# [10] = tested on: COLO 205 colon
Compound,growth [1],growth [2] [%],growth [3] [%],growth [4],growth [5],growth [6],growth [7],growth [8],growth [9],growth [10]
O=Cc1ccc(O)c2ncccc12,29.2%,116,97.1,44.6%,30.1%,43.5%,51.8%,100%,89.3%,17.8%
CCOP(=O)(OCC)C1CP(=O)(c2ccccc2)CC(C)=C1Cl (stereo not given),91.7%,99.3,97.7,97.1%,113%,93.1%,65.3%,87.5%,87.8%,109%
COc1ccc(C2=Nc3c(N)ncnc3NC(c3ccc4c(c3)OCO4)C2)cc1 (stereo not given),69.7%,85.5,99.4,68.1%,102%,45.4%,87.4%,89.3%,55.6%,102%
CC1(c2ccccc2)NC(=O)N(NC(=O)CSc2nc(-c3cccs3)nc3ccccc23)C1=O (stereo not given),89.7%,91.1,98,88.7%,107%,77.4%,82.3%,79.1%,94.1%,124%
COc1cc(C(=O)/C=C/c2c(C(F)(F)F)nc3sccn23)cc(OC)c1OC,1.76% (active),29.1,13.8,4.69% (active),-72.1% (active),40.1%,-63.1% (active),11.3%,3.07% (active),-76.7% (active)
O=c1c2cc(F)ccc2sc2c(NCCCN3CCCC3)nc3ccccc3c12,64.2%,79.2,64.1,63.5%,12%,25.1%,25.1%,52.8%,37.1%,46%
COc1ccc(-c2nc(SCCC(C)C)nc(N/N=C\c3cccc([N+](=O)[O-])c3)c2C#N)cc1,28.7%,44.5,45.6,17.7%,13.3%,50.9%,29.8%,11.7%,15.3%,42%
N#Cc1c(N)nc2c(C#N)c(NC(=O)c3ccccc3)nn2c1-c1ccccc1,87%,78,94.7,90.7%,96.8%,82.5%,86.5%,92.6%,102%,103%
Cc1nc2c(c(N3CCCc4ccccc43)n1)CCC2,25.5%,10.9,54.5,4.68% (active),3.12% (active),0.664% (active),-18.6% (active),2.98% (active),10.1%,-59.5% (active)
N=C1C(c2nc(-c3ccc(Br)cc3)cs2)=C(O)CN1Cc1cccnc1,81.9%,98.8,50.2,43.6%,66.7%,-47.3% (active),68.4%,60.6%,35.2%,87.5%
Cc1ccc2nc3ccccc3c(NCc3ccccc3)c2c1,35.8%,49.8,40.8,43.5%,17.1%,-6.69% (active),37%,40.2%,34.3%,8.06% (active)
O=C1NC(=Nc2ccc(Cl)cc2)S/C1=C\c1cn(-c2ccccc2)nc1-c1ccccc1,93.4%,93.4,89.5,99.6%,44.6%,-0.936% (active),75.4%,34.9%,85.5%,96.7%
COc1ccc2c(c1)O/C(=C/c1ccc(OCC(=O)c3ccccc3)cc1)C2=O,98.1%,104,97.2,93.6%,118%,98.6%,94.5%,93.2%,101%,129%
